# Laboratory results taken from PubChem BioAssay (NCI).
# Compounds without any hit were thinned out: in the full panel of roughly 83,000, 20% have a hit.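 Step 1: grow cells in 96-well plates. Step 2: add test compound at a single concentration. Step 3: incubate 48 h. Step 4: record percent growth.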 Values without a mark were called inactive. Active and inactive are the calls of the source. The calls were made as follows: active = growth percent below 10; inactive = the rest.
# System: MDA-MB-231 breast
# Test: NCI-60 one-dose screen, 48 h (100 = growth as untreated, 0 = no growth, -100 = all killed)
# Settings: 10 µM
row,Compound,growth
1,CC(=O)OCC1CCCO1 (stereo unspecified),103%
2,N#CCCc1ccc(O)cc1,116%
3,Nc1ccc(N=Nc2ccc(S(=O)(=O)O)cc2)c2ccccc12,87.8%
4,O=C1OC(=O)C2C1C1(Cl)C(Cl)=C(Cl)C2(Cl)C2C(=O)OC(=O)C21 (stereo unspecified),122%
5,CCCCCCCCO,118%
6,O=c1[nH]nc(SC2CCCCC2)c(=O)[nH]1,102%
7,Cc1cc(C(O)(c2ccc(Nc3ccccc3)cc2)c2ccc(Nc3ccc(S(=O)(=O)O)cc3)cc2)ccc1N (stereo unspecified),-51.5% (active)
8,CCCNC(=O)c1ccc(S(N)(=O)=O)cc1,101%
9,CN(C)c1ccc2oc(=O)c3ccccc3c2c1,77.6%
10,Cc1ccc(CCCC(=O)O)c(C)c1,108%
11,Oc1ccccc1-c1nnco1,84.4%
12,COc1ccc(C(O)c2ccccc2)cc1 (stereo unspecified),95.5%
13,FC(F)(F)c1ccc2c(c1)N(CCCN1CCN(C3CC3)CC1)c1ccccc1S2,83%
14,CC(=O)NCc1cc(C)c(C)cc1C,110%
15,CCC(C)(O)c1ccc(C)cc1 (stereo unspecified),107%
16,CC(C)(N)COS(=O)(=O)O,93.4%
17,Cc1cc(C)cc(NCCC#N)c1,106%
18,O=C(O)CSCSCC(=O)O,107%
19,O/N=C/c1ccc(O)cc1O,105%

row,Compound,growth
1,CCO/C=C1\SC(=S)N(c2cccc(C)c2)C1=O,117%
2,Cc1cc2ccccc2c(O)c1C#N,98.9%
3,O=C(O)/C=C/C(=O)NCc1ccccc1,125%
4,Cc1cc2nc(CO)[nH]c2cc1C,109%
5,C=CCNc1ccccc1,86.7%
6,NC(=O)NC(=O)c1ccc(Cl)cc1,48.2%
7,CCOc1ccc(I)cc1,102%
8,CC(C)C(C#N)(C(C)C)C(C)C,104%
9,CCCCOC(OCCCC)c1ccccc1,112%
10,NC(=O)c1ccc(N=C(N)N=C(N)N)cc1,106%
11,CCOc1ccccc1/C=N/Nc1nc2ccccc2o1,82.8%
12,CO[C@H]1C[C@@H]2CC[C@@H](C)[C@@](O)(O2)C(=O)C(=O)N2CCCC[C@H]2C(=O)O[C@H]([C@H](C)C[C@@H]2CC[C@@H](O)[C@H](OC)C2)CC(=O)[C@H](C)C=C(C)[C@@H](O)[C@@H](OC)C(=O)[C@H](C)C[C@H](C)/C=C/C=C/C=C1C,75.9%
13,O=C(NCCNC(=O)c1ccc(Cl)cc1Cl)c1ccc(Cl)cc1Cl,91.8%
14,COC(=O)/C=C/C(=O)NC(N)=O,108%
15,Cc1ccc(O)c(C(=O)c2ccccc2)c1,90.6%
16,CN(C)c1ccc(C(c2ccc(O)cc2)c2ccc(N(C)C)cc2)cc1,87.3%
17,Nc1ccc(N)c([N+](=O)[O-])c1,80.9%
18,CCOC(=O)c1[nH]c(C)c(C(C)=O)c1C,96.6%
19,CC(C)C1CCCCC1O (stereo unspecified),99.4%

# System: RXF 393 renal
# Test: as above
# Settings: 10 µM
row,Compound,growth
1,CC(=O)OCC1CCCO1 (stereo unspecified),103%
2,N#CCCc1ccc(O)cc1,106%
3,Nc1ccc(N=Nc2ccc(S(=O)(=O)O)cc2)c2ccccc12,101%
4,O=C1OC(=O)C2C1C1(Cl)C(Cl)=C(Cl)C2(Cl)C2C(=O)OC(=O)C21 (stereo unspecified),100%
5,CCCCCCCCO,106%
6,O=c1[nH]nc(SC2CCCCC2)c(=O)[nH]1,129%
7,Cc1cc(C(O)(c2ccc(Nc3ccccc3)cc2)c2ccc(Nc3ccc(S(=O)(=O)O)cc3)cc2)ccc1N (stereo unspecified),-61.8% (active)
8,CCCNC(=O)c1ccc(S(N)(=O)=O)cc1,107%
9,CN(C)c1ccc2oc(=O)c3ccccc3c2c1,106%
10,Cc1ccc(CCCC(=O)O)c(C)c1,100%
11,Oc1ccccc1-c1nnco1,74%
12,COc1ccc(C(O)c2ccccc2)cc1 (stereo unspecified),111%
13,FC(F)(F)c1ccc2c(c1)N(CCCN1CCN(C3CC3)CC1)c1ccccc1S2,80.7%
14,CC(=O)NCc1cc(C)c(C)cc1C,103%
15,CCC(C)(O)c1ccc(C)cc1 (stereo unspecified),113%
16,CC(C)(N)COS(=O)(=O)O,110%
17,Cc1cc(C)cc(NCCC#N)c1,448%
18,O=C(O)CSCSCC(=O)O,97%
19,O/N=C/c1ccc(O)cc1O,112%

row,Compound,growth
1,CCO/C=C1\SC(=S)N(c2cccc(C)c2)C1=O,105%
2,Cc1cc2ccccc2c(O)c1C#N,118%
3,O=C(O)/C=C/C(=O)NCc1ccccc1,104%
4,Cc1cc2nc(CO)[nH]c2cc1C,89.8%
5,C=CCNc1ccccc1,113%
6,NC(=O)NC(=O)c1ccc(Cl)cc1,131%
7,CCOc1ccc(I)cc1,107%
8,CC(C)C(C#N)(C(C)C)C(C)C,115%
9,CCCCOC(OCCCC)c1ccccc1,128%
10,NC(=O)c1ccc(N=C(N)N=C(N)N)cc1,89.6%
11,CCOc1ccccc1/C=N/Nc1nc2ccccc2o1,112%
12,CO[C@H]1C[C@@H]2CC[C@@H](C)[C@@](O)(O2)C(=O)C(=O)N2CCCC[C@H]2C(=O)O[C@H]([C@H](C)C[C@@H]2CC[C@@H](O)[C@H](OC)C2)CC(=O)[C@H](C)C=C(C)[C@@H](O)[C@@H](OC)C(=O)[C@H](C)C[C@H](C)/C=C/C=C/C=C1C,14.1%
13,O=C(NCCNC(=O)c1ccc(Cl)cc1Cl)c1ccc(Cl)cc1Cl,95%
14,COC(=O)/C=C/C(=O)NC(N)=O,95.2%
15,Cc1ccc(O)c(C(=O)c2ccccc2)c1,110%
16,CN(C)c1ccc(C(c2ccc(O)cc2)c2ccc(N(C)C)cc2)cc1,112%
17,Nc1ccc(N)c([N+](=O)[O-])c1,107%
18,CCOC(=O)c1[nH]c(C)c(C(C)=O)c1C,97.3%
19,CC(C)C1CCCCC1O (stereo unspecified),112%
